Article PMC9911399, “Two distinct binding modes provide the RNA-binding protein RbFox with extraordinary sequence specificity”
Where a chain is given by its changes, count along the chain named. The full ranking holds about 16,000 sequences; the median of “ka relative to ugcaugu” is about 0.096, and the highest 2% start at about 0.35. The full list was thinned out, with the highest values kept by preference.

T1: RBFOX1 RRM RbFoxmut (Fox-RRM*) (Homo sapiens, UniProt Q9NWB1 109-208, R118D;E147R;N151S;E152T)
T1 sequence: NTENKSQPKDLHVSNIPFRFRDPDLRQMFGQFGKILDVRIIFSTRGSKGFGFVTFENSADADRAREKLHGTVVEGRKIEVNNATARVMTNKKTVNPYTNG

B1: CUACGGU (DNA:RNA)
RNA: GGGAGACCGGAAUUCAGAUUGUCCCUACGGUUUAAAUCCCGUCGUAGCCACCA
DNA 1: CAATCTGAATTCCGGTCTCCC
DNA 2: TGGTGGCTACGACGGGATT
B2: CUCUAUU (DNA:RNA)
RNA: B1 RNA with A27C, C28U, G29A, G30U
DNA 1: CAATCTGAATTCCGGTCTCCC
DNA 2: TGGTGGCTACGACGGGATT
B3: UGCCUAC (DNA:RNA)
RNA: B1 RNA with C25U, U26G, A27C, G29U, G30A, U31C
DNA 1: CAATCTGAATTCCGGTCTCCC
DNA 2: TGGTGGCTACGACGGGATT
B4: GGCUUCC (DNA:RNA)
RNA: GGGAGACCGGAAUUCAGAUUGUCCGGCUUCCUUAAAUCCCGUCGUAGCCACCA
DNA 1: CAATCTGAATTCCGGTCTCCC
DNA 2: TGGTGGCTACGACGGGATT
B5: AAAUCUA (DNA:RNA)
RNA: B1 RNA with C25A, U26A, C28U, G29C, G30U, U31A
DNA 1: CAATCTGAATTCCGGTCTCCC
DNA 2: TGGTGGCTACGACGGGATT
B6: ACCACCC (DNA:RNA)
RNA: B4 RNA with G25A, G26C, U28A, U29C
DNA 1: CAATCTGAATTCCGGTCTCCC
DNA 2: TGGTGGCTACGACGGGATT
B7: UCUGUUU (DNA:RNA)
RNA: B1 RNA with C25U, U26C, A27U, C28G, G29U, G30U
DNA 1: CAATCTGAATTCCGGTCTCCC
DNA 2: TGGTGGCTACGACGGGATT
B8: CGUCGUG (DNA:RNA)
RNA: B1 RNA with U26G, A27U, G30U, U31G
DNA 1: CAATCTGAATTCCGGTCTCCC
DNA 2: TGGTGGCTACGACGGGATT
B9: UGCACGU (DNA:RNA)
RNA: B1 RNA with C25U, U26G, A27C, C28A, G29C
DNA 1: CAATCTGAATTCCGGTCTCCC
DNA 2: TGGTGGCTACGACGGGATT
B10: UGCACGG (DNA:RNA)
RNA: B4 RNA with G25U, U28A, U29C, C30G, C31G
DNA 1: CAATCTGAATTCCGGTCTCCC
DNA 2: TGGTGGCTACGACGGGATT
B11: CCUGCAC (DNA:RNA)
RNA: B1 RNA with U26C, A27U, C28G, G29C, G30A, U31C
DNA 1: CAATCTGAATTCCGGTCTCCC
DNA 2: TGGTGGCTACGACGGGATT
B12: CUGCACG (DNA:RNA)
RNA: B1 RNA with A27G, G29A, G30C, U31G
DNA 1: CAATCTGAATTCCGGTCTCCC
DNA 2: TGGTGGCTACGACGGGATT
B13: UGCCACG (DNA:RNA)
RNA: B4 RNA with G25U, U28C, U29A, C31G
DNA 1: CAATCTGAATTCCGGTCTCCC
DNA 2: TGGTGGCTACGACGGGATT
B14: UGCACCG (DNA:RNA)
RNA: B4 RNA with G25U, U28A, U29C, C31G
DNA 1: CAATCTGAATTCCGGTCTCCC
DNA 2: TGGTGGCTACGACGGGATT
B15: UGCACCA (DNA:RNA)
RNA: B4 RNA with G25U, U28A, U29C, C31A
DNA 1: CAATCTGAATTCCGGTCTCCC
DNA 2: TGGTGGCTACGACGGGATT
B16: UGCACGA (DNA:RNA)
RNA: B4 RNA with G25U, U28A, U29C, C30G, C31A
DNA 1: CAATCTGAATTCCGGTCTCCC
DNA 2: TGGTGGCTACGACGGGATT
B17: CUGCACC (DNA:RNA)
RNA: B1 RNA with A27G, G29A, G30C, U31C
DNA 1: CAATCTGAATTCCGGTCTCCC
DNA 2: TGGTGGCTACGACGGGATT
B18: GUCUGGU (DNA:RNA)
RNA: B1 RNA with C25G, A27C, C28U
DNA 1: CAATCTGAATTCCGGTCTCCC
DNA 2: TGGTGGCTACGACGGGATT
B19: AAACGGC (DNA:RNA)
RNA: B1 RNA with C25A, U26A, U31C
DNA 1: CAATCTGAATTCCGGTCTCCC
DNA 2: TGGTGGCTACGACGGGATT
B20: UCAUAGC (DNA:RNA)
RNA: B1 RNA with C25U, U26C, C28U, G29A, U31C
DNA 1: CAATCTGAATTCCGGTCTCCC
DNA 2: TGGTGGCTACGACGGGATT
B21: ACGGCGA (DNA:RNA)
RNA: B1 RNA with C25A, U26C, A27G, C28G, G29C, U31A
DNA 1: CAATCTGAATTCCGGTCTCCC
DNA 2: TGGTGGCTACGACGGGATT
B22: CUUUAUC (DNA:RNA)
RNA: B1 RNA with A27U, C28U, G29A, G30U, U31C
DNA 1: CAATCTGAATTCCGGTCTCCC
DNA 2: TGGTGGCTACGACGGGATT
B23: AAGCCUG (DNA:RNA)
RNA: B1 RNA with C25A, U26A, A27G, G29C, G30U, U31G
DNA 1: CAATCTGAATTCCGGTCTCCC
DNA 2: TGGTGGCTACGACGGGATT
B24: CAGGCUA (DNA:RNA)
RNA: B1 RNA with U26A, A27G, C28G, G29C, G30U, U31A
DNA 1: CAATCTGAATTCCGGTCTCCC
DNA 2: TGGTGGCTACGACGGGATT
B25: ACACAAA (DNA:RNA)
RNA: B1 RNA with C25A, U26C, G29A, G30A, U31A
DNA 1: CAATCTGAATTCCGGTCTCCC
DNA 2: TGGTGGCTACGACGGGATT
B26: GGUUCUG (DNA:RNA)
RNA: B4 RNA with C27U, U29C, C30U, C31G
DNA 1: CAATCTGAATTCCGGTCTCCC
DNA 2: TGGTGGCTACGACGGGATT
B27: UGGCGUG (DNA:RNA)
RNA: B1 RNA with C25U, U26G, A27G, G30U, U31G
DNA 1: CAATCTGAATTCCGGTCTCCC
DNA 2: TGGTGGCTACGACGGGATT
B28: AGCCUGC (DNA:RNA)
RNA: B4 RNA with G25A, U28C, C30G
DNA 1: CAATCTGAATTCCGGTCTCCC
DNA 2: TGGTGGCTACGACGGGATT
B29: AUGCUGC (DNA:RNA)
RNA: B1 RNA with C25A, A27G, G29U, U31C
DNA 1: CAATCTGAATTCCGGTCTCCC
DNA 2: TGGTGGCTACGACGGGATT
B30: AGCAUAA (DNA:RNA)
RNA: B4 RNA with G25A, U28A, C30A, C31A
DNA 1: CAATCTGAATTCCGGTCTCCC
DNA 2: TGGTGGCTACGACGGGATT
B31: CAGCAUG (DNA:RNA)
RNA: B1 RNA with U26A, A27G, G29A, G30U, U31G
DNA 1: CAATCTGAATTCCGGTCTCCC
DNA 2: TGGTGGCTACGACGGGATT
B32: AGCAUGC (DNA:RNA)
RNA: B4 RNA with G25A, U28A, C30G
DNA 1: CAATCTGAATTCCGGTCTCCC
DNA 2: TGGTGGCTACGACGGGATT
B33: CAGCAUC (DNA:RNA)
RNA: B1 RNA with U26A, A27G, G29A, G30U, U31C
DNA 1: CAATCTGAATTCCGGTCTCCC
DNA 2: TGGTGGCTACGACGGGATT
B34: AGCAUGA (DNA:RNA)
RNA: B4 RNA with G25A, U28A, C30G, C31A
DNA 1: CAATCTGAATTCCGGTCTCCC
DNA 2: TGGTGGCTACGACGGGATT
B35: CAGCAUA (DNA:RNA)
RNA: B1 RNA with U26A, A27G, G29A, G30U, U31A
DNA 1: CAATCTGAATTCCGGTCTCCC
DNA 2: TGGTGGCTACGACGGGATT
B36: AUGCUUG (DNA:RNA)
RNA: B1 RNA with C25A, A27G, G29U, G30U, U31G
DNA 1: CAATCTGAATTCCGGTCTCCC
DNA 2: TGGTGGCTACGACGGGATT
B37: ACCAGCA (DNA:RNA)
RNA: B4 RNA with G25A, G26C, U28A, U29G, C31A
DNA 1: CAATCTGAATTCCGGTCTCCC
DNA 2: TGGTGGCTACGACGGGATT
B38: AGCCAGC (DNA:RNA)
RNA: B4 RNA with G25A, U28C, U29A, C30G
DNA 1: CAATCTGAATTCCGGTCTCCC
DNA 2: TGGTGGCTACGACGGGATT
B39: ACCAUGC (DNA:RNA)
RNA: B4 RNA with G25A, G26C, U28A, C30G
DNA 1: CAATCTGAATTCCGGTCTCCC
DNA 2: TGGTGGCTACGACGGGATT

What follows are binders tested against T1, RBFOX1 RRM RbFoxmut (Fox-RRM*) (assay: EMSA; HiTS-Eq, 1 nM pool, 10 min; buffer printed only for the single-RNA assays: 10 mM Tris pH 7.5, 150 mM NaCl, 3.4 mM EDTA, 0.001% NP-40, 30 C). Details: tags: His6 N-terminal (pET28a); label: 5' 32P.
How it was run: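 Purified wild-type or mutant RbFox RRM at increasing concentrations was equilibrated with 1 nM of 5′-radiolabelled RNA carrying 7 randomized nucleotides for 10 min in 50 µL. Unbound RNA was separated by 8% native PAGE and sequenced. Relative association constants came from read-count changes of each RNA species compared with the control reaction, normalised to the cognate motif.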

Binder | binding signal
B1 | 0.0878 KA relative to UGCAUGU
B2 | 0.107 KA relative to UGCAUGU
B3 | 0.105 KA relative to UGCAUGU
B4 | 0.142 KA relative to UGCAUGU
B5 | 0.088 KA relative to UGCAUGU
B6 | 0.0531 KA relative to UGCAUGU
B7 | 0.0825 KA relative to UGCAUGU
B8 | 0.156 KA relative to UGCAUGU
B9 | 0.362 KA relative to UGCAUGU
B10 | 0.308 KA relative to UGCAUGU
B11 | 0.09 KA relative to UGCAUGU
B12 | 0.626 KA relative to UGCAUGU
B13 | 0.158 KA relative to UGCAUGU
B14 | 0.223 KA relative to UGCAUGU
B15 | 0.158 KA relative to UGCAUGU
B16 | 0.368 KA relative to UGCAUGU
B17 | 0.141 KA relative to UGCAUGU
B18 | 0.192 KA relative to UGCAUGU
B19 | 0.085 KA relative to UGCAUGU
B20 | 0.116 KA relative to UGCAUGU

Binder | binding signal
B21 | 0.1 KA relative to UGCAUGU
B22 | 0.0598 KA relative to UGCAUGU
B23 | 0.0848 KA relative to UGCAUGU
B24 | 0.0916 KA relative to UGCAUGU
B25 | 0.0812 KA relative to UGCAUGU
B26 | 0.208 KA relative to UGCAUGU
B27 | 0.321 KA relative to UGCAUGU
B28 | 0.0804 KA relative to UGCAUGU
B29 | 0.126 KA relative to UGCAUGU
B30 | 0.0973 KA relative to UGCAUGU
B31 | 0.965 KA relative to UGCAUGU
B32 | 0.495 KA relative to UGCAUGU
B33 | 0.307 KA relative to UGCAUGU
B34 | 0.524 KA relative to UGCAUGU
B35 | 0.137 KA relative to UGCAUGU
B36 | 0.361 KA relative to UGCAUGU
B37 | 0.121 KA relative to UGCAUGU
B38 | 0.0776 KA relative to UGCAUGU
B39 | 0.0949 KA relative to UGCAUGU
